Bioassay records (PubChem BioAssay)
Shown are actives, neighbours in structure and some others; about 3.7% of the full set was active somewhere.
PfHsp90 set2 = growth inhibition of PfHsp90-expressing yeast, primary screen, antimalarial PfHsp90 inhibitor project, S. cerevisiae, BacTiter-Glo luminescence, single point, set 2 | AID 504621, 2011 | hit rate 0.32% among 310,000 | inhibition, % at 9.4 µM | BacTiter-Glo ATP, 48 h; yeast lacking PDR1 and PDR3 efflux regulators;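 active = every replicate shows inhibition above about 80%, whatever the replicate mean, limit read from the data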
tim10-1 inh = growth inhibitors of tim10-1 mutant yeast, primary screen, luminescence, uHTS; hit rate 2.2% among 330,000; S. cerevisiae tim10-1 ts strain growth, BacTiter-Glo, 24 h; AID 463190, 2010; inhibition, % at 20 µM;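 active = inhibition of at least 40%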;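 also: mutant grown at 25 °C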
TIM10 inh = growth inhibitors of isogenic TIM10 control yeast, primary screen, counter-screen for tim10-1 yeast inhibitor project, luminescence, uHTS; S. cerevisiae TIM10 strain growth, BacTiter-Glo luminescence, 24 h; inhibition, % at 10 µM; hit rate 1.4% among 330,000; AID 463195, 2010;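 active = inhibition of 40% or more at the single tested concentration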;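 also: wild-type TIM10 isogenic control strain grown at permissive 25 °C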
tim23-1 inh = growth inhibitors of tim23-1 mutant yeast, primary screen, luminescence, uHTS; S. cerevisiae tim23-1 growth, BacTiter-Glo luminescence, 24 h; inhibition, % at 20 µM; hit rate 1.3% among 330,000; AID 463212, 2010;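 active = growth inhibition of the mutant yeast at or above 50%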;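 also: temperature-sensitive mutant grown at 25 °C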
NLRP3 yeast inh = NALP3 inflammasome inhibitors in reconstituted yeast, primary screen, luminescence, uHTS; Yeast reconstituted NLRP3/ASC/caspase-1, beta-gal luminescence, 24 h; inhibition, % at 10 µM; hit rate 0.39% among 330,000; AID 2825, 2010;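 active = inhibition of 50% or more; inactive = inhibition below 50%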
tim10-1 confirm = growth inhibitors of tim10-1 mutant yeast, confirmation, single concentration, luminescence, S. cerevisiae; S. cerevisiae tim10-1 ts strain growth, BacTiter-Glo, 24 h; hit rate 56% among 7,400; shares compounds with tim10-1 inh; inhibition, % at 20 µM;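 active = inhibition of yeast growth at or above a set limit in either of two repeat tests at 20 µM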;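 also: tim10-1 mutant grown at permissive 25 °C to find synthetic lethal compounds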
tim10 confirm = growth inhibitors of wild-type TIM10 yeast, confirmation, counter-screen for tim10-1 synthetic lethality project, single concentration, luminescence, S. cerevisiae; inhibition, % at 10 µM; hit rate 63% among 4,600; AID 463215, 2010; S. cerevisiae tim10 strain growth, BacTiter-Glo luminescence, 24 h; shares compounds with TIM10 inh;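 active = inhibition of yeast growth at or above a set limit in either of two replicates at 10 µM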; also: this counterscreen used the strain with wild-type TIM10
Hits are given with their value; - = inactive; . = not tested or not shown.

SMILES | PfHsp90 set2 | tim10-1 inh | TIM10 inh | tim23-1 inh | NLRP3 yeast inh | tim10-1 confirm | tim10 confirm
CN(C)C/C=C(/c1ccc(Br)cc1)c1cccnc1 | - | - | - | - | - | . | .
CCOC(=O)CS(=O)(=O)c1ccccc1 | - | - | - | - | - | . | .
O=C(c1ccc([N+](=O)[O-])o1)N1CCN(c2nc3c(Cl)cccc3s2)CC1 | - | - | 56 | - | - | . | 85
CC(=O)O/N=C/c1c(N2CCOCC2)n(C)c2ccccc12 | . | - | - | - | - | . | .
COCCNC(=O)NC(=O)CN1CCN(C(c2ccccc2)c2ccccc2)CC1 | - | - | - | - | - | . | .
CCc1ccc(S(=O)(=O)/N=C2\C=C(Nc3ccc(O)cc3)C(=O)c3ccccc32)cc1 | - | 64 | 61 | - | - | 70 | 93
COc1ccc(C)cc1NC(=O)CSc1nnc2ccc(-c3cccnc3)nn12 | - | - | - | - | - | . | .
CC(C)c1ccc(NC(=S)NCc2cccs2)cc1 | - | 55.8 | 44.5 | - | - | 36.2 | 41.5
CCCc1cc(NCC2CCCO2)n2c(nc3ccccc32)c1C#N (stereo unspecified) | - | 41 | 41 | - | - | 37 | -
O=C(C1CCC1)N1CCc2cc(S(=O)(=O)N3CCN(c4ccccn4)CC3)ccc21 | - | 69.4 | 55.5 | - | - | 69.3 | -
C=CCn1c(SCC(=O)C(C)(C)C)nnc1-c1cccs1 | . | - | - | - | - | . | .
O=C(O)CCCC(=O)OCc1c(-c2ccccc2)ncc2ccccc12 | - | - | - | - | - | . | .
Cc1cc(C(F)F)n2nc(C(=O)Nc3ccc(F)cc3F)nc2n1 | - | - | - | - | - | . | .
O=C(COc1ccc(Cl)cc1Cl)NNC(=S)NCc1ccco1 | - | 46.1 | 49.7 | - | - | 37.0 | 39.8
CCc1nc2cc(C)nn2c2nc3ccccc3n12 | - | - | - | - | - | . | .
CCCc1cc(C(N)=O)c(NC(=O)c2cc(C)on2)s1 | - | 64.2 | 58.3 | - | - | 53.8 | 53.6
CN1C(=O)C(O)(CC(=O)c2cccc(-n3cccc3)c2)c2ccccc21 (stereo unspecified) | - | 50.6 | 46.1 | - | - | 38.3 | -
CCCCn1c(N)c(N(CCOC)C(=O)CSc2ccc([N+](=O)[O-])cc2)c(=O)[nH]c1=O | - | - | - | - | - | . | .
CCOc1cc2c3c(c1)C1(Nc4ccccc4S1)C(=O)N3C(C)(C)CC2C (stereo unspecified) | - | 49 | 47 | - | - | 48 | 32
COc1ccc(C(=O)Nc2ccccc2C(=O)N/N=C/c2cccc3ccccc23)cc1 | . | 60 | 56 | - | - | 57 | 37
CCc1cc2ccc(C)cc2nc1SCC(=O)NNC(=O)c1ccco1 | - | 40.1 | 42.3 | - | - | - | -
O=C(NCCCN1CCOCC1)c1ccc(NC(=O)C2COc3ccccc3O2)cc1 (stereo unspecified) | - | - | - | - | - | . | .
O=C(Nc1ccc(C(=O)N2CCN(c3ccc(Cl)cc3)CC2)cc1)C1=CSCCO1 | - | 47.5 | 47.5 | - | - | 48.5 | 45.4
COc1ccc(OCC(=O)Nc2ccc(N3CCN(C(=O)c4ccccc4)CC3)c(Cl)c2)cc1 | - | 60 | 44 | - | - | 58 | 57
C=CCNc1nc(Nc2ccc([N+](=O)[O-])cc2)nc(N2CCCC2)n1 | - | - | - | - | - | . | .
SMILES | PfHsp90 set2 | tim10-1 inh | TIM10 inh | tim23-1 inh | NLRP3 yeast inh | tim10-1 confirm | tim10 confirm
COc1ccc(CNC(=O)C2CSC(=O)C2)cc1 (stereo unspecified) | - | - | - | - | - | . | .
O=C(C1CC1)N1CCc2cc(S(=O)(=O)NCCC3=CCCCC3)ccc21 | - | 50.5 | 41.1 | - | - | 33.7 | -
O=C1CC(N2CCC(c3nc4ccccc4o3)CC2)C(=O)N1c1cc(Cl)cc(Cl)c1 (stereo unspecified) | . | 41 | 41 | - | - | - | -
C=CCc1cccc(/C=N/NC(=O)c2ccccc2OC)c1O | - | 48.5 | 57.2 | - | - | 31.4 | 38.5
Oc1ccc(C[C@@H]2CNC(=S)N2CCCCC2CCCCC2)cc1 | - | 53.0 | 40.4 | - | - | - | -
Cn1c(=O)c2nc(-c3ccccc3)oc2c2ccccc21 | . | 55 | 59 | - | - | 48 | 68
C/C=C/C1=CC(=O)C[C@H](c2ccc(F)cc2)C1 | . | - | - | - | - | . | .
CC(=O)Nc1ccc(C(=O)OCc2ccccc2Cl)cc1 | - | 53.9 | 42.5 | - | - | - | 34.4
Cc1nn(Cc2ccc(C(=O)NN)cc2)c(C)c1Cl | - | - | - | - | - | . | .
CC(=O)Oc1ccc(C)cc1-n1nc2ccccc2n1 | . | - | - | - | - | . | .
Cc1cc(OC(C)C(=O)N2CCN(c3ccc(F)cc3)CC2)c2c(C)c(C)c(=O)oc2c1 (stereo unspecified) | - | - | - | - | - | . | .
O=C(CSc1nc(=O)n(CCCN2CCOCC2)c2c1CCC2)Nc1ccccc1F | - | - | - | - | - | . | .
Cc1nn(C(C)(C)C)c(OC(=O)c2ccc(Br)o2)c1Sc1ccccc1 | - | 41 | 41 | - | - | 36 | 36
O=C(c1ccc2[nH]c3c(c2c1)CCCC3)N1CCN(c2ccc(F)cc2)CC1 | - | 41.5 | 41.9 | - | - | - | -
NC(=O)SCC(=O)Nc1cccc(Cl)c1 | - | - | - | - | - | . | .
CCCCOc1ccc(CONS(=O)(=O)c2ccc(NC(C)=O)cc2)cc1Cl | - | 55 | 62 | - | - | 47 | 48
CCOC(=O)c1c(NC(=O)CN2CCOCC2)sc2c1CC(C)(C)OC2 | . | - | - | - | - | . | .
Cc1ccc(NC(=S)NCc2ccc3[nH]c4c(c3c2)CCCC4)cc1 | - | 46.7 | 45.7 | - | - | 29.0 | -
COc1ccc(OC)c(/C=C/C(=O)c2ccc(Cl)cc2)c1 | - | - | 45 | - | - | . | 32
